# Experimental data published in PubChem BioAssay (NCI).
# The panel holds about 83,000 compounds, 20% with a hit somewhere; the sample as a whole holds those more often.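 Method: cells in 96-well plates; compound added at one concentration; 48 h incubation; percent growth measured; values under 10 scored active.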 Values without a mark were called inactive. The source made the active and inactive calls.
# What was measured:
# Experiment in all cases: NCI-60 one-dose screen, 48 h (100 = growth as untreated, 0 = no growth, -100 = all killed)
# Details in all cases: 10 µM unless noted
# SK-MEL-2 melanoma = tested on: SK-MEL-2 melanoma
# EKVX NSCLC = tested on: EKVX NSCLC
# SN12C renal = tested on: SN12C renal
# UO-31 renal = tested on: UO-31 renal
# TK-10 renal = tested on: TK-10 renal
# ACHN renal = tested on: ACHN renal
# CAKI-1 renal = tested on: CAKI-1 renal
# A498 renal = tested on: A498 renal
# CCRF-CEM leukemia = tested on: CCRF-CEM leukemia
# MOLT-4 leukemia = tested on: MOLT-4 leukemia
SMILES,growth (SK-MEL-2 melanoma),growth (EKVX NSCLC),growth (SN12C renal),growth (UO-31 renal),growth (TK-10 renal),growth (ACHN renal),growth (CAKI-1 renal),growth (A498 renal),growth (CCRF-CEM leukemia),growth (MOLT-4 leukemia)
COc1cccc(-c2nn(-c3ccccc3)cc2-c2ccnc(NCCNC(=O)Nc3cccc(C(F)(F)F)c3)c2)c1,-25.2% (active),45.1%,28.4%,-21.9% (active),57.7%,35.1%,25.7%,39.7%,28.7%,–
COC(=O)[C@]12CC[C@@H](C)[C@H](C)[C@@H]1C1=CC[C@@H]3[C@@]4(C)C(C=O)=C[C@@](C)(CO)[C@@H]4[C@H](O)C[C@@]3(C)[C@]1(C)CC2,-31.7% (active),7.75% (active),1.62% (active),-31.5% (active),-18.8% (active),-81.6% (active),-28.7% (active),-5.03% (active),1.38% (active),–
Cc1ccc2nc3ccccc3c(NCc3ccccc3)c2c1,100%,49.6%,25.5%,18.3%,75.3%,23.2%,35.5%,11.4%,34.9%,–
COc1ccc(C2=NN(C(=O)c3cc(OC)c(OC)c(OC)c3)C(c3ccc(Cl)cc3)C2)cc1OC (stereo not given),39.5%,53.4%,39.5%,34.4%,25.4%,43.3%,26.6%,-1.72% (active),-2.55% (active),9.1% (active)
CC(C)C(=O)Nc1n[nH]c2cc(-c3cccc(NS(=O)(=O)C4CC4)c3)ccc12,78%,71.7%,77.7%,56.7%,94.9%,70%,71.2%,100%,72.4%,57.8%
CCCCCCCOc1c(OC)cc(C2CC(=O)Nc3c2c(C)nn3-c2nc3ccccc3[nH]2)cc1OC (stereo not given),-56.8% (active),-26.5% (active),9.34% (active),-69.7% (active),11%,1.49% (active),-41% (active),-28.6% (active),24.5%,15.2%
CCc1ccccc1NC(=O)/C(C#N)=C/c1ccc(OC)cc1,104%,92.7%,94%,80.5%,115%,97.4%,103%,100%,84.7%,87.3%
N#Cc1c(N)nc2c(C#N)c(NC(=O)c3ccccc3)nn2c1-c1ccccc1,101%,71.9%,91.7%,61.3%,135%,89.6%,91%,59.1%,57.2%,74.9%
COC(=O)c1ccc(CSc2nnc(-c3c(C)nc4ccc(C)cn34)o2)cc1,105%,102%,99.2%,85.9%,113%,98.3%,92.9%,93.5%,106%,94.4%
CN(C)CCCn1c(=O)c2ccccc2c2ccccc21,83.7%,107%,50.6%,53.6%,79.3%,42.2%,79.8%,104%,49.9%,51.6%
Cc1ccc(Cl)cc1NC(=O)c1cc2ccccc2cc1O,-12.3% (active),4.4% (active),-21.8% (active),-8.04% (active),-1.32% (active),-15% (active),-16.8% (active),-31.4% (active),-22.3% (active),-37.4% (active)
N/C(=N/N=C/c1ccccc1)N/N=C\c1ccccc1,42.1%,76.5%,67.4%,68.2%,73.9%,76%,62.9%,66.6%,50.6%,30.4%
Fc1ccc(CNc2c3ccccc3nc3ccccc23)cc1F,89.4%,35.4%,29.7%,15.6%,51.1%,19.3%,25.3%,9.78% (active),41.5%,–
O=C1NC(=Nc2ccc(Cl)cc2)S/C1=C\c1cn(-c2ccccc2)nc1-c1ccccc1,103%,85.3%,79.3%,87.2%,60.9%,91.9%,94.7%,79.7%,60.6%,81.7%
O=c1ssc(Cl)c1-c1ccccc1,155%,94.9%,93.9%,74.6%,126%,104%,90.5%,108%,98.1%,–
Cc1ccc(NCCN(C)C)c2c(=O)c3ccccc3sc12,71.9%,49.4%,25.1%,-30.5% (active),54.8%,3.03% (active),-20% (active),37.6%,27%,–
Cc1ccc(S(=O)(=O)Oc2cc(OS(=O)(=O)c3ccc(C)cc3)cc(OS(=O)(=O)c3ccc(C)cc3)c2)cc1,91.5%,106%,107%,71.8%,156%,114%,84.2%,96.9%,95.7%,82.2%
Cn1c(=O)c2[nH]c(NN)nc2n(C)c1=O,105%,120%,108%,90.8%,107%,105%,96%,109%,92.4%,96.1%
COc1ccc2c(c1)O/C(=C\c1cccc(OCC(=O)Nc3nc(C)c(C)s3)c1)C2=O,89.3%,-13.4% (active),33.8%,-74.9% (active),111%,98.7%,-82.7% (active),114%,-66.8% (active),19.2%
COC(=O)[C@]12CC[C@@H](C)[C@H](C)[C@@H]1C1=CC[C@@H]3[C@@]4(C)C(C=O)=C[C@@](C)(COC(C)=O)[C@@H]4C(=O)C[C@@]3(C)[C@]1(C)CC2,43%,36.1%,43.6%,34.1%,36.8%,23.5%,44.6%,60.5%,43.9%,–
COc1ccc(-c2nc(SCCC(C)C)nc(N/N=C\c3cccc(Cl)c3)c2C#N)cc1,98.3%,77.3%,41.9%,48.9%,47.1%,17.9%,61%,42.5%,50%,74.7%
CCc1ccccc1-n1c(N)c(C#N)c(-c2ccc(N(C)C)cc2)c(C#N)c1=O,112%,90.4%,96.8%,85.3%,99.6%,94.8%,93.6%,94.2%,-30.8% (active),117%
C[n+]1cc2c3c(ccc2c2ccc4cc5c(cc4c21)OCO5)OCO3,-77.4% (active),-74% (active),-53.4% (active),-94.6% (active),-95.4% (active),-92.2% (active),-29.9% (active),-64.1% (active),11.8%,–
COc1ccc2cc(-c3cc(OC)c(OC)c(OC)c3)c(=O)oc2c1,62.3%,54.1%,92.7%,87.7%,85.8%,90.1%,79.3%,53%,74.6%,–
N#Cc1c(N)nc(NCCO)nc1-c1ccc(F)cc1,108%,89.9%,103%,92.8%,106%,100%,95.9%,89.1%,112%,–
COc1ccc(S(=O)(=O)NCCNc2nccc(-c3c(-c4cccc(F)c4)nc4sccn34)n2)cc1,58.1%,39.7%,30.7%,20.3%,55.8%,15.8%,28.2%,43.1%,32.3%,33.9%
